Compound activity (PubChem)
The sample as a whole holds a higher share of hits than the screen did.
12-LOX inh = Primary qHTS assay for inhibitors of human arachidonate 12S-lipoxygenase (ALOX12): Round 2; purified 12hLO, xylenol orange hydroperoxide absorbance; AID 1671190, 2021; Polyunsaturated fatty acid lipoxygenase ALOX12 (Homo sapiens), P18054; hit rate 1.1% among 580,000; Potency, µM (doses to about 108 µM), inactives show top-dose activity change, negative = inhibition, hits mostly inhibitors; also: potency is read from the fitted curve at half-maximal effect
Target sequence (P18054 whole entry, looked up): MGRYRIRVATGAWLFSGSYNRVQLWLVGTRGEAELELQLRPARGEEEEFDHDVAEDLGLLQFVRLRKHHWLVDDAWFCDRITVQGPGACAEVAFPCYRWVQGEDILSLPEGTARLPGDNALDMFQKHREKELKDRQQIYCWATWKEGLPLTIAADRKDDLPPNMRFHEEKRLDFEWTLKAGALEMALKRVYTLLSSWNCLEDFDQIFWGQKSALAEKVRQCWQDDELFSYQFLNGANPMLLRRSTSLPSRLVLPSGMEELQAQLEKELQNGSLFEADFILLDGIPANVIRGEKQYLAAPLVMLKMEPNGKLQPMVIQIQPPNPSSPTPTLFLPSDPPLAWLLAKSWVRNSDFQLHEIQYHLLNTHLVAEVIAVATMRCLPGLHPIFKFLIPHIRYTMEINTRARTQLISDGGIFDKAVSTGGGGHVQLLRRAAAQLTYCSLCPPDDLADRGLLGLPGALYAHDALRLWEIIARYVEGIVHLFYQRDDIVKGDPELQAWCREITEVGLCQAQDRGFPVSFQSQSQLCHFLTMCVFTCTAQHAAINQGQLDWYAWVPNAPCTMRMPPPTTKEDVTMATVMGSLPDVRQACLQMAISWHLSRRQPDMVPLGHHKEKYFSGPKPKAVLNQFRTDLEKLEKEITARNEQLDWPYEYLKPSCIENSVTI
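Purified human 12hLO at 150 nM in 25 mM Hepes, 0.01% Triton X-100, pH 7.0, preincubated 15 min at room temperature with compound. Reaction started with 40 uM arachidonic acid, 30 min at room temperature. Hydroperoxide measured by Fe-xylenol orange, 573/405 nm absorbance ratio.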
TDP1 cell CPT = qHTS for Inhibitors of human tyrosyl-DNA phosphodiesterase 1 (TDP1): qHTS in cells in presence of CPT; chicken DT40 Tdp1-/-;hTDP1 cells + 20 nM CPT, ATP luminescence, 48 h; Potency, µM (titrated, usually from 46.2 µM), for inactives: at the highest dose activity change, negative = growth inhibition, hits mostly inhibitors; hit rate 12% among 420,000; also: potency is read from the fitted curve at half-maximal effect; nearly all actives have a fitted effect of over 55% in size
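Chicken DT40 Tdp1-/- cells stably complemented with human TDP1 were seeded at 400 cells/well in medium containing 20 nM camptothecin, exposed to pin-transferred compounds, and grown at 37 °C for at least 48 hr. Viability was read as ATP luminescence.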
HT1080-NT tox = qHTS for induction of synthetic lethality in tumor cells producing 2HG: qHTS for the HT-1080-NT fibrosarcoma cell line | HT-1080-NT fibrosarcoma viability, CellTiter-Glo ATP luminescence, 48 h | Potency, µM (titrated, usually from 46.1 µM), for the others: top-dose activity, negative = less viability, most hits filed as cytotoxic | hit rate 1.6% among 360,000 | AID 686970, 2013;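 also: NT is the 2HG producing partner of a matched IDH1 knockdown line; potency is read from the fitted curve at half-maximal effect; 0% = DMSO-treated cells and -100% = media-only wells without cells; nearly all actives have a fitted effect of over 55% in size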
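Toxicity toward the 2HG-producing NT line was scored as %Activity, normalised to DMSO and no-cell wells, from CellTiter-Glo luminescence after 48 hours' treatment.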
TDP1 cell noCPT = qHTS for Inhibitors of human tyrosyl-DNA phosphodiesterase 1 (TDP1): qHTS in cells in absence of CPT. DT40 Tdp1-/- hTDP1 cells, no CPT, ATP luminescence, 48 h. Potency, µM (titrated, usually from 46.2 µM), without a hit: at the highest dose activity change, negative = growth inhibition, hits mostly inhibitors. hit rate 15% among 420,000. AID 686978, 2013; also: potency is read from the fitted curve at half-maximal effect; nearly all actives have a fitted effect of over 55% in size
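Camptothecin absent (DMSO only). Human TDP1-complemented DT40 knockout cells, 400 cells/well, 37 °C for minimum 48 hr; ATP measured via CellTiter-Glo, 30 min dark incubation, luminescence.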
HT1080 IDH1KD tx = qHTS for induction of synthetic lethality in tumor cells producing 2HG: qHTS for the HT-1080-IDH1KD cell line | HT-1080 IDH1 knockdown viability, ATP luminescence, 48 h | Potency, µM (top dose mostly 46.1 µM), inactives show at the highest dose activity, negative = toxicity, actives largely listed as cytotoxic | hit rate 2% among 360,000 | AID 686971, 2013;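 also: potency is read from the fitted curve at half-maximal effect; 0% = DMSO wells and -100% = cell-free medium wells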
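After a 2 h attachment period, IDH1KD HT-1080 cells took pin-transferred compound for 48 h at 37 °C; ATP-based luminescence after 10 min room-temperature reagent incubation reported viability.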
IL-1B inflam inh = qHTS for Inhibitors of Inflammasome Signaling: IL-1-beta AlphaLISA Primary Screen. THP-1 LPS/ATP IL-1B secretion, AlphaLISA, 16 h; hits give low values. hit rate 4.7% among 360,000. AID 743279, 2014. activity change, % at 57.5 µM; in the data active = activity change below about -50%; inconclusive = mostly about -30% to -49%
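Secreted IL-1B measured by AlphaLISA bead assay after 16 h compound exposure of THP-1 cells; compounds (final up to 57.5 uM) added 1 h before LPS (250 ng/mL) and ATP (1.25 mM) stimulation; lower signal means less secretion.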
* hit, by the source's call; ? = inconclusive; . = not tested or not shown; [ ] = dose if it differs, or a comment. Unless noted, calls follow the shape of the dose curve; as a rule, active = well fitted curve in the direction sought with a large enough effect; inconclusive = small, poorly fitted or top-dose-only effect, or another doubt; inactive = no such curve, though single readings can be large; an effect the other way counts as inactive or inconclusive. Unless noted, % is scaled to controls: 0 for no effect and ±100 for the full control effect.

SMILES	12-LOX inh	TDP1 cell CPT	HT1080-NT tox	TDP1 cell noCPT	HT1080 IDH1KD tx	IL-1B inflam inh
CCOC(=O)c1ccc(NC(=O)c2c(NCc3cccs3)sc3c2CCCCC3)cc1	?	10µM*	.	8.2µM*	.	.
O=c1oc(CCCO)cc2ccc(C#Cc3ccsc3)cc12	-4%	?	2%	18µM*	5%	-8
CCN(CC(=O)Nc1ccc(S(=O)(=O)N2CCCC2)cc1)Cc1ccccc1	-17%	16µM*	5%	?	-2%	-4
CCOC(=O)Cn1nnc(-c2ccc(S(C)(=O)=O)cc2)n1	-4%	4%	17%	-1%	2%	-60*
CC(C)CCNC(=S)NN	-3%	.	.	.	.	.
O=C1CC2(CCCC2)C(=O)N1Cc1ncc(-c2ccccc2)o1	33%	.	.	.	.	.
Cc1ccc(NC(=O)CCn2nc(-c3ccccc3)c3ccccc3c2=O)c(C)c1	-15%	21µM*	.	?	.	.
NS(=O)(=O)c1ccc(N2N=C(c3ccccc3)CC2c2ccc(F)cc2)cc1 (stereo not given)	-22%	?	-4%	?	-20%	-61*
COC(=O)C[C@H]1C[C@H]2c3cc(NC(=O)Cc4ccncc4)ccc3O[C@H]2[C@@H](CO)O1	2%	-14%	2%	?	4%	28
Cc1cccc(CN2CCNc3cc(-c4ccnc(C)c4)ncc3C2)c1	-9%[176 µM]	.	.	.	.	.
Cc1ccc2nsnc2c1NC(=O)COc1ccccc1F	-5%	14%	17%	-3%	7%	-14
COc1ccc(C(=O)N2CCc3cc(OC)c(OC)cc3C2c2ccc(OC)c(OC)c2)cc1 (stereo not given)	1%	?	-24%	?	?	-51*
Cc1cc(C)cc(NC(=O)Cc2nc(-c3cccs3)oc2C)c1	-31%	.	.	.	.	.
COc1ccccc1NC(=O)c1cc(-c2ccccn2)nc2ccccc12	-3%	.	.	.	.	.
O=C1CCCc2ccccc2N1Cc1ccccc1	8%	13µM*	11%	12µM*	8%	24
CCOC(=O)N1CCN(c2cc(N3CCOCC3)c(F)cc2[N+](=O)[O-])CC1	0%	-29%	0%	?	0%	-14
OCCN1CCN(CC/C=C2/c3ccccc3Sc3ccc(C(F)(F)F)cc32)CC1	?	21µM*	21µM*	9.4µM*	21µM*	?
Clc1ccc(-c2cnc3n2C[C@H](CNCc2cccnc2)OC3)cc1	38%[176 µM]	.	.	.	.	.
CC1(C)CC[C@]2(C(=O)O)C(O)C[C@@]3(C)C(=CCC4[C@@]5(C)CCC(O)C(C)(C)C5CC[C@@]43C)C2C1 (stereo not given in full)	.	4%	.	23%	.	.
O=C(CSc1nc(-c2ccco2)cc(C(F)(F)F)n1)N1CCCCCC1	34%	.	.	.	.	.
Nc1nc(=O)n([C@H]2CSC(CO)O2)cc1F (stereo not given in full)	-3%[57.4 µM]	.	.	.	.	.
Cc1cc(C)nc(NC2=NC3CCCCC3N2)n1 (stereo not given)	1%	21µM*	-6%	?	-9%	24
